Screening results: PubChem BioAssay, National Center for Advancing Translational Sciences (NCATS)
Hits are enriched below; roughly 7.8% of the tested compounds scored in any of these assays.
Marburg entry inh: qHTS for inhibitors of binding or entry into cells for Marburg Virus | Marburg virus pseudotyped entry inhibition, cell reporter | Potency, µM (highest dose often 37.8 µM), inactives show at the top dose activity change, negative = inhibition, actives largely listed as inhibitors | 300,000 compounds, 1.8% hits; calls by dose curve; tested in HEK293 cells; further: potency means the concentration at half of the fitted maximal effect
VACV Venus inh: qHTS for Stage-Specific Inhibitors of Vaccinia Orthopoxvirus: Venus Reporter Primary qHTS; Vaccinia virus Venus reporter expression, fluorescence; Potency, µM (doses to about 36.5 µM), for the others: at the top dose activity change, negative = inhibition, actives largely listed as inhibitors; 330,000 compounds, 0.46% hits; AID 720580, 2013; calls by dose curve; tested in A549 cells; further: potency means the concentration at half of the fitted maximal effect; nearly all actives have a fitted effect of over 30% in size
VACV mCherry inh: qHTS for Stage-Specific Inhibitors of Vaccinia Orthopoxvirus: mCherry Reporter Primary qHTS | Vaccinia virus mCherry reporter infection, fluorescence | Potency, µM (series often up to 36.5 µM), inactives show top-dose activity change, negative = inhibition, most hits filed as inhibitors | 310,000 compounds, 0.63% hits; calls by dose curve; tested in A549 cells; further: potency means the concentration at half of the fitted maximal effect; nearly all actives have a fitted effect of over 35% in size
HCMV antiviral: qHTS Assay for inhibitors of the human cytomegalovirus (HCMV); HFF cells, HCMV-luciferase reporter, 72 h; stronger effect = lower value; activity change, negative = inhibition, % at 57.5 µM; 410,000 compounds, 4.5% hits; AID 1259415, 2018; in the data active means activity change below about -60%; inconclusive means no clear call, values can overlap the other calls; inactive means above about -39%
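Inhibition of viral replication was scored as loss of reporter luminescence in HFFs infected with HCMV-luciferase (MOI 1 PFU/cell) for 72 h; compounds tested at 2 doses, normalized to buffer and Salinomycin controls.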
LASV entry inh: qHTS for Inhibitors of binding or entry into cells for Lassa Virus | 300,000 compounds, 1.2% hits | Lassa virus pseudotype entry inhibition, cell reporter | Potency, µM (doses to about 37.9 µM), without a hit: at the top dose activity change, negative = inhibition, usual class: inhibitors | AID 540256, 2011; calls by dose curve; tested in HEK293 cells; further: potency means the concentration at half of the fitted maximal effect; nearly all actives have a fitted effect of over 50% in size
HCV inhibitor: qHTS Assay for Inhibitors of Hepatitis C Virus (HCV) | Potency, µM (doses to about 41.8 µM), inactives show at the highest dose activity change, negative = inhibition, most hits filed as inhibitors | Huh7.5.1 HCVcc-Cre infection, luciferase reporter, 44 h | 340,000 compounds, 3.4% hits; active means well fitted inhibition curve with a large enough effect; inconclusive means small, poorly fitted or top-dose-only effect, or another doubt; inactive means no such curve, though single readings can be large or run the other way; further: potency means the concentration at half of the fitted maximal effect
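Whole-lifecycle infectious HCVcc-Cre system; cells 1,000/well, compound then virus (~0.5 moi) added 4 h after plating, 44 h culture. Luciferase read 15 sec following 15 min substrate incubation, room temp.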
* marks the source's active call; other numbers are inactive results; i = inactive; ? = inconclusive; · = no result given; [ ] = dose if it differs, or a comment. On the % scale 0 is the no-effect control and ±100 the full control effect.

SMILES	Marburg entry inh	VACV Venus inh	VACV mCherry inh	HCMV antiviral	LASV entry inh	HCV inhibitor
N#CC1=C(SCC(=O)NC23CC4CC(CC(C4)C2)C3)NC(=O)C(C#N)C12CCCCC2 (stereo not drawn)	?	12.6µM*	10µM*	-66.1*	-27.2%	?
COc1ccccc1NS(=O)(=O)c1ccc(-c2cnc(C3CC3)o2)cc1	·	·	·	-12.8	·	-6.2%
C=CCNC(=S)N/N=C/c1ccc(C)c([N+](=O)[O-])c1	?	-24.2%	-12.3%	?	?	-26.1%
CCN1CCn2c3c(c4cc(Cl)ccc42)CCCC31 (stereo not drawn)	?	-14.9%	-28.1%	38.0	14.4%	?
COc1ccc(C(=O)NC(c2ccc(OC)c(OC)c2)c2cc(Cl)c3cccnc3c2O)cc1 (stereo not drawn)	·	?	4.47µM*	·	·	·
CCN(CC)c1ccc(/C=N/NC(=S)NCc2ccccc2)cc1	?	-22.3%	-8.4%	-4.5	?	-10.7%
COc1ccc(-c2nc(-n3c(C)c(C(C)=O)c(C(C)=O)c3C)sc2C)cc1OC	-21.0%	·	·	47.7	3.3%	-31.6%
O/N=C/c1ccc2ccccc2n1	?	1.4%[7.34 µM]	i[7.34 µM]	96.7	19.5%	23.1%
O=C(CN1C(=O)c2cccc3cccc(c23)C1=O)N1CCN(Cc2ccc3c(c2)OCO3)CC1	-8.1%	-6.5%	?	-16.1	-7.1%	22.4µM*
COc1ccc(C(c2nnnn2-c2c(C)cccc2C)N2CCC(n3c(=O)[nH]c4ccccc43)CC2)cc1 (stereo not drawn)	·	-29.1%	-20.8%	-69.0*	·	·
CCOc1ccccc1NC(=O)CSc1nc2cc(O)ccc2c(=O)n1-c1ccc(OC)c(OC)c1	·	·	·	-71.8*	·	11.2µM*
Cc1cc(C)c(OCC(=O)Nc2nc(-c3ccccn3)cs2)c(C)c1	?	?	?	5.3	?	3.98µM*
NC(CS)C(=O)O (stereo not drawn)	·	-9.5%	-17.8%	·	·	·
O=C(CSc1ccc2nnc(-c3ccc(F)cc3)n2n1)N1CCCc2ccccc21	?	-20.4%	?	-76.5*	?	?
COc1ccc(C23CC4CC(CC(C4)C2)C3)cc1C(=O)NCCN(C)C	·	·	·	-70.0*	·	-5.8%
Cc1cc(C(=O)Nc2cnn(C(C)(C)C(=O)NCc3ccco3)c2)c(C)o1	·	·	·	-4.5	·	·
CCN1C(=NCc2ccccc2)NC(c2cccc(C(F)(F)F)c2)C(C(=O)OC)=C1C (stereo not drawn)	-21.6%[14.2 µM]	·	·	·	·	·
CCCn1c(=N)c(C(=O)NC2CCCCC2)cc2c(=O)n3cc(C)ccc3nc21	-12.5%[46.1 µM]	-2.1%	12.9%	5.7	-6.8%[46.1 µM]	·
COCCN(Cc1cc2cc(C)ccc2n2nnnc12)C(=S)Nc1cccc(C)c1	?	·	·	53.9	-25.2%	11.2µM*
Cc1cc(C(=O)NCCCN(C)C)c2ccccc2n1	·	1.3%	-14.7%	-16.0	·	23.9%
Cc1ccc(-n2c(-c3ccccc3)n[nH]c2=S)cc1	0.4%	-10.1%	-14.4%	37.3	3.1%	7.9%
COC(=O)c1[nH]c2ccc(C)cc2c1NC(=O)CN1CCN(Cc2ccccc2)CC1	-19.8%	?	-13.9%	-10.2	?	?
O=C(Nc1cccc(Cl)c1)Nc1csc([N+](=O)[O-])c1	?	-26.8%	-26.5%	-97.4*	?	?
Brc1ccc(CN2CCc3nc(N4CCN(c5ncccn5)CC4)ncc3C2)cc1	·	-25.4%	-14.0%	-19.9	-6.8%[46.1 µM]	·
COc1ccc(/C=C2/Sc3ccc(C(=O)NCCCN4CCOCC4)cc3NC2=O)cc1OC	?	-20.8%	i	97.6	-9.2%	7.94µM*
SMILES	Marburg entry inh	VACV Venus inh	VACV mCherry inh	HCMV antiviral	LASV entry inh	HCV inhibitor
CCOc1ccc(/C=C2\CCC(C3CCCC3)C2=O)cc1OC (stereo not drawn)	·	·	·	6.2	·	0.0%
COc1cc(NC(=O)c2nnn(Cc3ccc(F)cc3)c2N)cc(OC)c1	-11.2%[46.1 µM]	-13.3%	-17.9%	-15.7	8.1%[46.1 µM]	·
COc1ccc(-n2c(SCC(=O)Nc3ccc(C(N)=O)cc3)nc3ccccc3c2=O)cc1OC	-25.4%[46.1 µM]	-6.6%	i	149.5	4.0%[46.1 µM]	-14.4%
CN(c1ccccc1)S(=O)(=O)c1ccc(C(=O)Nc2cccc(S(=O)(=O)N3CCOCC3)c2)cc1	·	?	?	-94.6*	·	·
CCc1ccc(C(=O)COC(=O)c2cc([N+](=O)[O-])ccc2N2CCOCC2)cc1	3.16µM*	-22.0%	?	-35.2	?	1µM*
CN(C)CCNC(=O)/C(=C/c1ccc(-c2cccc(Cl)c2)o1)NC(=O)c1ccccc1	8.2µM*	-6.4%	-22.5%	11.6	?	11.2µM*
CCCCC(=O)Nc1c(C(=O)N2CCN(c3ccccc3)CC2)oc2ccccc12	?	-4.0%	-7.2%	-24.0	-21.4%[46.1 µM]	·
COc1ccc(-c2[nH]nc3nc(N4CCN(C(=O)c5ccoc5)CC4)cc(C(F)(F)F)c23)cc1	·	?	-27.4%	-77.2*	·	·
CCN(CC)CCN(C(=O)c1cc2ccccc2cc1OC)c1nc2ccc(OC)cc2s1	·	·	·	-25.7	·	11.2µM*
Cn1cc(S(=O)(=O)N2CCCCCC2)cc1C(=O)NCc1ccccc1Cl	·	-11.9%	-15.6%	7.6	-17.2%[46.1 µM]	·
CCOc1ccccc1NC(=O)c1c2c(nc3ccccc13)C(=O)N(C1CCCCC1)C2	·	-10.3%	-19.9%	-12.6	?	·
Cc1ccc2ncc(C)c(C)c2c1	·	-3.3%	-11.7%	·	·	·
O=C1NC(c2ccccc2)=C(c2nc3ccccc3s2)C(c2ccccc2)N1 (stereo not drawn)	-21.3%	-22.6%	-8.2%	48.7	9.2µM*	?
FC(F)(F)c1cccc(Cc2noc(CN3CCC(c4ccncc4)CC3)n2)c1	?	-14.3%	-7.9%	-80.2*	?	?
CCCCC[C@H](O)/C=C/[C@H]1C(=O)C=C[C@@H]1C/C=C\CCCC(=O)O	·	-7.4%[3.33 µM]	i[3.33 µM]	·	·	·
Cc1nn(Cc2cccc(F)c2)c(C)c1NC(=O)c1ccc(COc2ccccc2Cl)cc1	-8.0%	12.6µM*	11.2µM*	-75.6*	-32.4%[14.3 µM]	10µM*
Cc1nn(-c2ccc(N3CCCCC3)nn2)c(C)c1CCC(=O)Nc1ccc(F)cc1F	·	-3.5%	3.2%	-27.2	?	·
CC1=NN(c2ccc(C)c(C)c2)C(=O)/C1=C\C=C\c1ccc([N+](=O)[O-])o1	3.55µM*	-2.1%	i	-88.2*	7.08µM*	11.2µM*
COc1ccc(C(=O)N(c2ccc(C)cc2)S(=O)(=O)c2ccc(C)cc2)cc1	·	-29.4%	?	-31.0	?	·
CC(C)=CCC/C(C)=C/CC/C(C)=C/CCC1(C)CCc2cc(O)ccc2O1 (stereo not drawn)	·	-6.2%	-11.2%	·	·	·
CC(=O)C1=CCC(c2cccc(Cl)c2)N(S(=O)(=O)c2ccc(C)cc2)C1 (stereo not drawn)	·	-10.7%	30.0%	-30.5	·	·
